Measured values: PubChem BioAssay (NCI)
Several values for one entry are separate records, joined by “and”; a condition that tells them apart may be missing. Identical values can stand only once. About 83,000 compounds went through this panel and 20% of them were active in at least one assay; those are over-represented in the sample as a whole.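 Step 1: grow cells in 96-well plates. Step 2: add test compound at a single concentration. Step 3: incubate 48 h. Step 4: record percent growth.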 Values without a mark were called inactive. Activity calls are given as the source filed them. The calls were made as follows: active = growth percent below 10; inactive = the rest.

tested on: MDA-MB-468 breast; assay: NCI-60 one-dose screen, 48 h (100 = growth as untreated, 0 = no growth, -100 = all killed); settings: 10 µM unless noted

Question: CNC(=O)c1[nH]cc(-c2ccccc2)c1-c1cc(OC)c2c(c1OC)OCO2 was tested. Which growth did it give?
Answer: 100%

Question: How did the growth turn out when O=c1c(/C=C/c2c(O)ccc3ccccc23)nnc2sc(-c3cccc([N+](=O)[O-])c3)nn12 was run?
Answer: 40.9%

Question: For Nc1nc(-c2cccc([N+](=O)[O-])c2)c(N=Nc2ccc([N+](=O)[O-])cc2Cl)s1, which growth is on record?
Answer: -10.7% (active)

Question: Which growth does the source give for O=C(Nc1nc2ccccc2[nH]1)C(=O)Nc1nc2ccccc2[nH]1 here?
Answer: 103%

Question: How did the growth turn out when O=[N+]([O-])c1ccc(-c2nc(Cl)c3c(n2)CCCC3)o1 was run?
Answer: 54.1%

Question: How did the growth turn out when CCn1cnc2c1c(=O)[nH]c(=O)n2CC1CCC(CNS(=O)(=O)c2ccc(OC3CCOCC3)c(F)c2)CC1 (stereo not given) was run?
Answer: 30.5%

Question: How did the growth turn out when O=C1C(N2CCOCC2)=C(I)C(=O)c2ncccc21 was run?
Answer: 42%

Question: How did the growth turn out when O=C(/C=C/C12c3ccccc3C(c3ccccc31)C1C(=O)N(c3ccccc3)C(=O)C12)c1ccccc1 (stereo not given) was run?
Answer: 1.31% (active)

Question: How did the growth turn out when Nc1cc(-c2nc3sccn3c2-c2ccnc(NCCCNS(=O)(=O)c3ccc(F)cc3)n2)ccc1F was run?
Answer: 41.7%

Question: With Cc1ccc(S(=O)(=O)N/N=C2\CC3CCC2C3)cc1 (stereo not given) as the compound, how does the growth read?
Answer: 110%

Question: For COC(=O)/C=C1/CCC2C3CCC4=CC(=O)C(Br)CC4(C)C3C(=O)CC12C (stereo not given), which growth is on record?
Answer: 13.9%

Question: How did the growth turn out when COc1cc2c(cc1OC)C(=O)/C(=C/c1cc(C)c(O)c(C)c1)S2 was run?
Answer: 11.4%

Question: For C/C=C\COc1cc(C)c(Cl)cc1Cl, which growth is on record?
Answer: 91.5%

Question: For Nc1c(C(=O)Nc2cccc(Cl)c2)sc2ncc(Cl)cc12, which growth is on record?
Answer: 95.3%

Question: Which growth does the source give for COc1cc(Oc2cc(-c3cccnc3)ccc2NC(=O)Nc2ccc(F)cc2F)cc(OC)c1OC here?
Answer: 97.7%

Question: Which growth does the source give for COc1ccc(-c2nc(N3CCCC3=O)sc2Br)cc1OC here?
Answer: 94.8%

Question: With CCN1CCN(C(=O)[C@]23CCC(C)(C)C[C@@H]2C2=CC[C@@H]4[C@@]5(C)CCC(=O)C(C)(C)[C@@H]5CC[C@@]4(C)[C@]2(C)CC3)CC1 as the compound, how does the growth read?
Answer: 30.5%

Question: How did the growth turn out when COc1ccc(-c2nc([C@@H](C)Sc3nc(N)cc(N)n3)c(C)s2)cc1OCCN1CCOCC1 was run?
Answer: 92.7%

Question: For O=C1C=CC(=O)C2=C1CCCC2, which growth is on record?
Answer: 61.5%

Question: How did the growth turn out when CC(=O)N1C/C(=C/c2ccc(Cl)cc2)C(=O)/C(=C/c2ccc(Cl)cc2)C1 was run?
Answer: -80% (active)

Question: CCOC(=O)c1sc2ncc(-c3ccc(OC)cc3)n2c1C was tested. Which growth did it give?
Answer: 103%

Question: For Cc1ccc(Cl)cc1NC(=O)c1cc2ccccc2cc1O, which growth is on record?
Answer: -58.7% (active)

Question: For N=C(N)c1ccc(-c2ccc(-c3ccccc3)s2)s1, which growth is on record?
Answer: -94.5% (active)

Question: Which growth does the source give for COc1ccc(C2C(c3ccccc3)C(=O)N2c2cc(OC)c(OC)c(OC)c2)cc1I (stereo not given) here?
Answer: 15.7%

Question: Cc1ccc2sc3c(NCCCN)nc4ccccc4c3c(=O)c2c1 was tested. Which growth did it give?
Answer: -6.52% (active)

Question: How did the growth turn out when COC(=O)c1ccc(NC2=C(Cl)C(=O)C(C)=C(C)C2=O)cc1 was run?
Answer: -45.9% (active)

Question: With Cc1ccc(NC(=O)c2ccc(CN3CCN(C)CC3)cc2)cc1Nc1nccc(-c2cccnc2)n1 as the compound, how does the growth read?
Answer: 70.9% and 73.4%

Question: For NNc1ncnc2c1ncn2C1OC(CO)C(O)C1O (stereo not given), which growth is on record?
Answer: 58.8%

Question: Which growth does the source give for COc1cc2nc3cc([N+](=O)[O-])ccc3c(NCCCNCC(C)(C)O)c2cc1OC here?
Answer: -57.7% (active)

Question: For Cc1c(-c2noc(-c3ccc([N+](=O)[O-])cc3)n2)no[n+]1[O-], which growth is on record?
Answer: 104%

Question: COc1ccc(-c2nn(-c3cccc(NC(=O)c4ccc(Cl)c(Cl)c4)c3)cc2-c2ccncc2)cc1Cl was tested. Which growth did it give?
Answer: 73.3%

Question: Which growth does the source give for O=c1[nH]c(-c2ccccn2)nc2sc3c(c12)CCCCCC3 here?
Answer: 37.8%

Question: How did the growth turn out when Ic1ccc(Nc2nc3nonc3nc2Nc2ccc(I)cc2)cc1 was run?
Answer: -4.36% (active)

Question: For CCCc1c(C)c2sc(=O)[nH]c2[nH]c1=O, which growth is on record?
Answer: 99.4%

Question: For NNC(=O)c1nc(N)n(-c2ccc(S(N)(=O)=O)cc2)n1, which growth is on record?
Answer: 108%

Question: With O=C1Nc2ccc(Cl)cc2/C1=C/c1ccc(OCC(=O)c2ccc(Br)cc2)cc1 as the compound, how does the growth read?
Answer: 111%

Question: Which growth does the source give for CCOC(=O)c1cc2c(n1Cc1cc(OC)cc(OC)c1Br)-c1nc(NC(C)=O)sc1CCC2 here?
Answer: 77.7%

Question: For COc1ccc2c(c1)[nH]c(=O)c1c3cccc(F)c3cn21, which growth is on record?
Answer: 51.8%

Question: With Nc1ccc(C(=O)c2ccc(N)c(Br)c2)cc1Br as the compound, how does the growth read?
Answer: -0.913% (active)

Question: Which growth does the source give for O=C(/C=C/c1ccc(Cl)cc1)c1ccc(NC(=O)N2CCN(c3cc4c(cc3F)c(=O)c(C(=O)O)cn4C3CC3)CC2)cc1 here?
Answer: 96.6%
